Test results as given in PubChem BioAssay AID2279 (Southern Research Specialized Biocontainment Screening …, 2010).
Measured potencies and affinities stand elsewhere. Calls of active or inactive are those of the source. How the calls were made is not given here.

Test: HIV-1 Env-mediated cell fusion inhibitors, dose response, CCR5-tropic Env (AID 2279)
Settings: CCR5-tropic HIV-1 Env, reporter read-out; series mostly up to 50 µM

outcome, inactive:
COc1cccc(-c2nc(SCC(=O)Nc3nc(-c4ccccc4)c(C)s3)[nH]c(=O)c2C#N)c1, O=C(O)CN1C(=O)/C(=C\c2cc(Br)ccc2OCc2ccc(Cl)cc2Cl)SC1=S, Cc1ccc(S(=O)(=O)Oc2ccc(/C=C3\C(=N)N4N=C(S(C)(=O)=O)SC4=NC3=O)cc2)cc1, O=C(O)C1Nc2c(cccc2C(F)(F)F)C2C=CCC12 (centres undefined), CCc1nnc(NS(=O)(=O)c2ccc(NC(=S)NC(=O)/C=C/c3ccc(C(C)C)cc3)cc2)s1, Cc1ccc(NS(=O)(=O)c2ccc(N/N=C/c3ccccc3OCC(=O)O)c([N+](=O)[O-])c2)c(C)c1, CCOc1cc(/C=C2\C(=O)N(c3cccc(C(=O)O)c3)N=C2C(F)(F)F)ccc1OCC(=O)Nc1ccccc1OC, N#Cc1c(-c2cccs2)nc(SCc2ccc(Cl)cc2)[nH]c1=O, CCCCCc1c2c(cc(O)c1C(=O)O)OC(=O)c1c(cc(OC)cc1C(=O)CCCC)O2, COc1ccccc1OCCOc1ccc(/C=C2\C(=N)N3N=C(S(C)(=O)=O)SC3=NC2=O)cc1, O=c1/c(=C\c2cc([N+](=O)[O-])cc([N+](=O)[O-])c2O)sc2nc3ccccc3n12, COc1cc(NS(=O)(=O)c2ccc(Nc3nc(-c4ccccc4)cs3)cc2)nc(OC)n1, Cc1cc(N2C(=O)C(O)=C(C(=O)c3ccc(C)o3)C2c2cccc(Oc3ccccc3)c2)no1 (centres undefined), CCc1ccc(S(=O)(=O)/N=C2\C=C(NS(=O)(=O)c3ccccc3)C(=O)c3ccccc32)cc1, COc1cc(/C=C2\SC(=Nc3ccccc3)N(CCc3c[nH]c4ccccc34)C2=O)ccc1OC(C)C(=O)O (centres undefined), O=C(O)/C=C/C(=O)Nc1ccc(C2(c3ccc(NC(=O)/C=C/C(=O)O)cc3)c3ccccc3-c3ccccc32)cc1, COc1cc(/C=C2\S/C(=N/S(=O)(=O)c3ccc(C)cc3)NC2=O)c([N+](=O)[O-])cc1OC, O=C(Nc1cccc(C(F)(F)F)c1)c1cccc(NS(=O)(=O)c2ccc(O)c(C(=O)O)c2)c1, O=C(O)c1ccc(Cl)c(S(=O)(=O)Nc2ccccc2C(=O)Nc2ccc(Cl)cc2)c1, COC(=O)c1sc(-c2ccc(C(C)(C)C)cc2)cc1NC(=O)CSCC(=O)O, O=C(O)CCN1C(=O)/C(=C\c2cccc(Oc3ccccc3)c2)SC1=S, COc1cc(/C=C2/SC(=S)N(CC(=O)O)C2=O)ccc1OCC(=O)Nc1ccc(C)c(C)c1, O=C(O)COc1ccccc1/C=N/Nc1ccc(S(=O)(=O)Nc2ccc(Cl)cc2)cc1[N+](=O)[O-], COc1ccc(-c2csc(NC(=O)CSc3nc(C)nc4sc(C(=O)O)c(C)c34)n2)cc1, O=C(COc1cccc2ccccc12)Nc1ccc(Cl)cc1C(=O)O, CCOc1cc(/C=N/N=C2/NC(=O)C(CC(=O)O)S2)ccc1OCc1ccc(Cl)cc1Cl (centres undefined), CC(C)COc1ccc(-c2nn(-c3ccccc3)cc2/C=C2/SC(=S)N(CC(=O)O)C2=O)cc1, O=C(O)c1cccc2c(-c3ccccc3)c(-c3ccccc3)[nH]c12, O=C(NC(=S)Nc1ccccc1C(=O)O)c1ccc(-c2ccc(Br)cc2)o1, CCOc1cc(Br)cc(C(c2c(C(=O)O)[nH]c3ccccc23)c2c(C(=O)O)[nH]c3ccccc23)c1O, O=C(O)c1cccc(N/N=C/c2cc(Br)cc(Br)c2O)c1, O=C(O)c1ccc(-c2ccc(/C=c3/sc4nc5ccccc5n4c3=O)o2)cc1Cl, O=C(O)c1cc(N2N=C(C(F)(F)F)/C(=C/C=C/c3ccco3)C2=O)ccc1Cl, O=C(CCN1C(=O)/C(=C/c2cccs2)SC1=S)Nc1ccc(C(=O)O)c(O)c1
